Test results taken from paper PMC12214610.

Assays:
Conditions in all cases: virion
CCT7 = CCT7 (UniProt Q99832)
CCT8 = CCT8 (UniProt P50990)
ARHGEF1 = ARHGEF1 (UniProt Q92888)
EIF3H = EIF3H (UniProt O15372)
CDC23 = CDC23 (UniProt Q9UJX2)
CALR = CALR (UniProt P27797)
HSP90B1 = HSP90B1 (UniProt P14625)
HSPA4 = HSPA4 (UniProt P34932)
HSPA8 = HSPA8 (UniProt P11142)
HSPH1 = HSPH1 (UniProt Q92598)
MANF = MANF (UniProt P55145)
DYNLRB1 = DYNLRB1 (UniProt Q9NP97)
ARPC5L = ARPC5L (UniProt Q9BPX5)
ARPC4 = ARPC4 (UniProt P59998)
COMMD10 = COMMD10 (UniProt Q9Y6G5)
PPIB = PPIB (UniProt P23284)
CCDC93 = CCDC93 (UniProt Q567U6)
BZW1 = BZW1 (UniProt Q7L1Q6)
DNM2 = DNM2 (UniProt P50570)
LRRC59 = LRRC59 (UniProt Q96AG4)
AP3S1 = AP3S1 (UniProt Q92572)
CKAP2 = CKAP2 (UniProt Q8WWK9)
STX8 = STX8 (UniProt Q9UNK0)
ATP6V1A = ATP6V1A (UniProt P38606)
ATP6V1D = ATP6V1D (UniProt Q9Y5K8)
DARS1 = DARS1 (UniProt P14868)
AKTIP = AKTIP (UniProt Q9H8T0)
ANXA4 = ANXA4 (UniProt P09525)
AP1M1 = AP1M1 (UniProt Q9BXS5)
AP1S1 = AP1S1 (UniProt P61966)
DCTN4 = DCTN4 (UniProt Q9UJW0)
DYNC1H1 = DYNC1H1 (UniProt Q14204)

CCT5, P48643
cross-linked residues (CCT7): K214 - K250

TCP1, P17987
cross-linked residues (CCT8): K494 - K466

MDH2, P40926
cross-linked residues (ARHGEF1): K185 - K567

EIF3F, O00303
cross-linked residues (EIF3H): K238 - K221

CDC16, Q13042
cross-linked residues (CDC23): K572 - K547

HSPA5, P11021
cross-linked residues (CALR): K340 - K360
cross-linked residues (HSP90B1): K523 - K671
cross-linked residues (HSPA4): K81 - K272
cross-linked residues (HSPA8): K579 - K601
cross-linked residues (HSPH1): K376 - K703
cross-linked residues (MANF): K185 - K163

DYNC1I2, Q13409
cross-linked residues (DYNLRB1): K202 - K52

ARPC4, P59998
cross-linked residues (ARPC5L): K44 - K69

ARPC5, O15511
cross-linked residues (ARPC4): K67 - K44

COMMD2, Q86X83
cross-linked residues (COMMD10): K42 - K40

PDIA4, P13667
cross-linked residues (CALR): K245 - K360
cross-linked residues (PPIB): K245 - K116

CCDC22, O60826
cross-linked residues (CCDC93): K373 - K363

S100A6, P06703
cross-linked residues (BZW1): K26 - K223
cross-linked residues (DNM2): K47 - K299
cross-linked residues (LRRC59): K47 - K73

AP3D1, O14617
cross-linked residues (AP3S1): K7 - K149

NAPA, P54920
cross-linked residues (CKAP2): K227 - K23
cross-linked residues (STX8): K285 - K98

ATP6V1B2, P21281
cross-linked residues (ATP6V1A): K137 - K220
cross-linked residues (ATP6V1D): K430 - K24

EEF1E1, O43324
cross-linked residues (DARS1): K138 - K374

HOOK3, Q86VS8
cross-linked residues (AKTIP): K649 - K210

ANXA6, P08133
cross-linked residues (ANXA4): K478 - K57

AP1G1, O43747
cross-linked residues (AP1M1): K410 - K326
cross-linked residues (AP1S1): K334 - K56

ACTR10, Q9NZ32
cross-linked residues (DCTN4): K375 - K18

AP1B1, Q10567
cross-linked residues (AP1M1): K282 - K217

DYNC1LI2, O43237
cross-linked residues (DYNC1H1): K372 - K736
